The results in this text go back to PubChem BioAssay (NCI).

The structures appear in SMILES notation. Compounds without any hit were thinned out: in the full panel of roughly 83,000, 20% have a hit.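 Treatment: one concentration, 48 hours, 96-well format. Scoring: percent growth, with anything below 10 considered active.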 A number with no mark means an inactive call. Activity calls are given as the source filed them.

This experiment concerns SF-539 CNS. The experiment is described as follows: NCI-60 one-dose screen, 48 h (100 = growth as untreated, 0 = no growth, -100 = all killed). The note with it: 10 µM unless noted.
For `N=C(N)c1ccc(S(N)(=O)=O)cc1`, the growth was 129%. Under `C=C(C)[C@@H]1CC[C@]2(C(=O)OC)CC[C@]3(C)[C@H](CC[C@@H]4[C@@](C)(CC/C(N)=N/O)[C@H](C(=C)C)CC[C@]43C)[C@@H]12` stands 97.5%; under `COc1ccc(-c2nc3c(c(C)nn3-c3ccc(F)cc3)c(=O)[nH]2)cc1`, 87%. Consider `CC1(C)C(=O)/C(=C\c2ccco2)C[C@]2(C)[C@H]3CC[C@@H]4[C@@H](C(=O)/C=C/c5ccco5)CC[C@@]4(C)[C@]3(C)CC[C@@H]12`, for which the growth is 97.5%.

`CC1(C)CC[C@]2(C(=O)Nc3ccccn3)CC[C@]3(C)C(=CC[C@@H]4[C@@]5(C)C/C(=C/c6ccncc6)C(=O)C(C)(C)[C@@H]5CC[C@]43C)[C@@H]2C1`: the growth was 16.2%. The figure for `Cc1csc(-c2ccc3c(c2)COC3(CCCN(C)C)c2ccc(F)cc2)c1` (centres undefined) is 73.9%; for `Cc1nc([P+](c2ccccc2)(c2ccccc2)c2ccccc2)c(Sc2sc(-c3ccccc3)nc2[P+](c2ccccc2)(c2ccccc2)c2ccccc2)o1` it is 22.3%. Regarding `O=C(O[C@@H]1Cc2c(O)cc(O)cc2O[C@@H]1c1cc(O)c(O)c(O)c1)c1cc(O)c2c(c1)OCO2`, the growth is 108%. Under `Fc1ccc2c(c1)c(-c1nc(-c3c[nH]c4ncccc34)cs1)cn2CCCN1CCCCC1` stands 61.4%; under `O=P(O)(c1ccccc1)c1ccccc1I`, 101%; under `COc1ccc(/C=C(\C#N)c2cc3ccccc3n2S(C)(=O)=O)cc1`, 79.1%.

Turning to `CN1CCN(CCOc2ccc(-c3cnc4c(-c5cccc(F)c5)cnn4c3)cc2)CC1`, the growth was 70.6%. Take `Cc1ccc2oc(=O)cc(-c3sc(N4CCCCC4)nc3-c3ccccc3)c2c1`: the growth is 94.7%. Under `Cc1ccnc2c(OCc3ccccc3)cccc12` stands 104%; under `N#CC1=C(N)Oc2ccc3ccccc3c2C1c1ccccc1` (centres undefined), 11.4%; under `CN(C)CCCCC(C(=O)CBr)(c1ccccc1)c1ccccc1`, 20.2%. In the case of `CC(=O)O[C@H]1CC[C@]2(C)[C@H]3CC=C4[C@@H]5[C@H](C)[C@@H](C)CC[C@]5(C(=O)NCCNCCNCCN)CC[C@@]4(C)[C@]3(C)CC[C@H]2C1(C)C`, the growth was 84.4%.

In the case of `Cc1ccc(S(=O)(=O)Nc2ccc(-c3cc(-c4cccc(F)c4)c(C#N)c(N)n3)cc2)cc1`, the growth is 24%.

For `O=C1/C(=C\c2ccc(Br)o2)SC(=S)N1CCc1ccc(O)cc1`, the growth was 52.3%.

Turning to `CN(C)c1ccc(-c2ccc(-c3ccc(C(=N)N)c(F)c3)s2)cc1`, the growth was -93% (active). Consider `Cc1ccc(S(=O)(=O)Nc2ccc(-c3cc(-c4cccc(F)c4)c(C#N)c(=O)[nH]3)cc2)cc1`, for which the growth was 90.1%.

In the case of `O=C1CN(c2ccccc2)C(=O)C1C(=O)Nc1ccc(Cl)c(Cl)c1` (centres undefined), the growth was -9.88% [100 µM] (active).

As to `CN(C)CCCC1(c2ccc(F)cc2)OCc2cc(-c3ccc(C(F)(F)F)nc3)ccc21` (centres undefined), the growth is 80.8%. For the compound `Fc1ccc(Nc2nnc(-c3ccc(Cl)cc3)o2)cc1`, the growth is 103%. Under `C=C(C)[C@@H]1CC[C@]2(/C=N/Nc3ccncc3)CC[C@]3(C)[C@H](CC[C@@H]4[C@@]5(C)CCCNC(C)(C)[C@@H]5CC[C@]43C)[C@@H]12` stands 88.7%. In the case of `O=C1c2ccccc2NC(c2cn(-c3ccccc3)nc2-c2cccs2)N1Cc1ccccc1` (centres undefined), the growth is 88.5%. The figure for `Cc1cccc(C)c1NCc1nc(-c2ccccc2)n[nH]1` is 93.2%; for `NC(N)=N/N=C/c1ccc(-c2ccc(-c3ccc(Cl)cn3)s2)cc1` it is 85.9%; for `CCOC(=O)C1OC1(c1ccccc1)c1ccccc1` (centres undefined) it is 106%.
